In one assay the target is GDF3. Put plainly: pooled miR-30 sensor sort-seq; sequence = guide strand. To be noted: shRNA.
Consider TAGAATGACATTGTCATTATTG, for which the sensor-assay potency score (higher = more potent) is -1.56.
In turn, TTTACCCTAAGAACACTCCTTC gave a sensor-assay potency score (higher = more potent) of 0.541.
For TAACAGGAAGCTGAAAGCCAAA, the sensor-assay potency score (higher = more potent) was -1.72.
For the sequence TTCTTTGACCAGTATCTCCAGG, the sensor-assay potency score (higher = more potent) is -0.0651.
On to TTACGTAGCATAAGTCTCGGGA, for which the sensor-assay potency score (higher = more potent) was determined as 0.238.
TTCTTGAAATTGGACTGCCTGG gave a sensor-assay potency score (higher = more potent) of -1.06.
TGAAGTGAACAGCACCTTGTGG showed a sensor-assay potency score (higher = more potent) of -0.321.
Still for that read-out and setting: then ATCCTTAGCTACATCCAGCAGG, with -0.935; and ATTGTCATTATTGTCCTGGTAG, with 0.032; and TTTATTAAAAGATTTACCCTAA, with 0.196.
On the same count and under the same terms, with TTTACGTAGCATAAGTCTCGGG the figure was -0.227; with TAATGTCGTAGAATGACATTGT, 0.288.

For the next assay, the target named is GEMIN6. The description is as above. Conditions: shRNA.
TTGTAAATGTAATCTTGCCATT: the sensor-assay potency score (higher = more potent) was -1.2.
Still for that read-out and setting: then AATAAGATCCTGAACACGCGAC, with -0.339; and TATACTCATTCTTCTCACTGGC, with 0.16; and TTCAATAAGATCCTGAACACGC, with 0.147.
In the case of ATTCCGGTCACAGACATGCTGC, the sensor-assay potency score (higher = more potent) is -1.04.
Still for that read-out and setting: with TAAAATATAGTCTTTTTCTATC the figure was -1.26.

The values above are taken from the OligoGym collection.
Also: reference of the scale not given here.
